Key:
Assay in all cases: log2 ratio of Biotin-Ahx-Ub-VS probe labelling (fragment/DMSO); higher = less target engagement (more negative = stronger competition), active = hit call of the paper (q ≤ 0.05, log2 ratio ≤ -1)
Conditions in all cases: compound concentration: 200 uM; treatment time: 3 h
USP34 = USP34 (UniProt Q70CQ2)
Method in brief: (§1)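 Each value is an average log2 ratio of fragment to vehicle, tested by unpaired t-test. The underlying Spectronaut label-free quantities were global-median-normalised, and only proteins with ≥2 unique peptides were included. Triplicate HEK293T lysate samples (495 µg) were exposed to fragment at 200 µM or vehicle for 3 h, then to Biotin-Ahx-Ub-VS at 0.5 µM final for 1 h, before NeutrAvidin enrichment of labelled DUBs, LysC and trypsin digestion, and diaPASEF LC-MS/MS.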

USP36 = target: T1, USP36 (UniProt Q9P275)
T1 sequence (whole entry): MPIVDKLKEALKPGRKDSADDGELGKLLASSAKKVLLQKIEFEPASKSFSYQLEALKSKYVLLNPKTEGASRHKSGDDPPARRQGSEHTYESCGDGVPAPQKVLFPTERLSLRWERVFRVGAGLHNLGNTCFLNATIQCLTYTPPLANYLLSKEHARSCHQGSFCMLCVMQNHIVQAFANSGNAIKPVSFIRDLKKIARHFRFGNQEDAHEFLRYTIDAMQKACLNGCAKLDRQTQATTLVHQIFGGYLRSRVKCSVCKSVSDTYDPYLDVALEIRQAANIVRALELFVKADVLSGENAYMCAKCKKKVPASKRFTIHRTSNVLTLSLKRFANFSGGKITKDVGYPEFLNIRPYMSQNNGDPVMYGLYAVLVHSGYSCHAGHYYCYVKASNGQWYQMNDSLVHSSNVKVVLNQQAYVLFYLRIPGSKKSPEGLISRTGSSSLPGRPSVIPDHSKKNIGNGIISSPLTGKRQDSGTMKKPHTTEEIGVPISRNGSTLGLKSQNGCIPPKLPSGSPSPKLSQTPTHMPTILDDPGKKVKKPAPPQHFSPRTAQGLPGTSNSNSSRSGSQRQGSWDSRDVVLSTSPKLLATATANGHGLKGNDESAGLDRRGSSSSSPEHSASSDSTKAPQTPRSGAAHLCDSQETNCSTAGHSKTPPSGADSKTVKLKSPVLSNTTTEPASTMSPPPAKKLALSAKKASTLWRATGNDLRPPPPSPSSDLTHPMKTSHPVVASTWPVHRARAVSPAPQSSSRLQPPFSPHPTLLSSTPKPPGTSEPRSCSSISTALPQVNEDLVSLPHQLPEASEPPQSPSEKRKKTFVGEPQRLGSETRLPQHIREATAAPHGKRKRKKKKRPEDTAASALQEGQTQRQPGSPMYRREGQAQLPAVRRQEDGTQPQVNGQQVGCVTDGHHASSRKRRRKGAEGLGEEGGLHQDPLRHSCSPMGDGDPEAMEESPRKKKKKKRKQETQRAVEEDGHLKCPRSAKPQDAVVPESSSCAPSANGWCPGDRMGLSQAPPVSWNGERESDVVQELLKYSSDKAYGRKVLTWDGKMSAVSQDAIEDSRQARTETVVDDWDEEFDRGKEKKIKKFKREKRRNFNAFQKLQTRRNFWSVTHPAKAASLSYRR
Method in brief: as §1

USP38 = target: T2, USP38 (UniProt Q8NB14)
T2 sequence (whole entry): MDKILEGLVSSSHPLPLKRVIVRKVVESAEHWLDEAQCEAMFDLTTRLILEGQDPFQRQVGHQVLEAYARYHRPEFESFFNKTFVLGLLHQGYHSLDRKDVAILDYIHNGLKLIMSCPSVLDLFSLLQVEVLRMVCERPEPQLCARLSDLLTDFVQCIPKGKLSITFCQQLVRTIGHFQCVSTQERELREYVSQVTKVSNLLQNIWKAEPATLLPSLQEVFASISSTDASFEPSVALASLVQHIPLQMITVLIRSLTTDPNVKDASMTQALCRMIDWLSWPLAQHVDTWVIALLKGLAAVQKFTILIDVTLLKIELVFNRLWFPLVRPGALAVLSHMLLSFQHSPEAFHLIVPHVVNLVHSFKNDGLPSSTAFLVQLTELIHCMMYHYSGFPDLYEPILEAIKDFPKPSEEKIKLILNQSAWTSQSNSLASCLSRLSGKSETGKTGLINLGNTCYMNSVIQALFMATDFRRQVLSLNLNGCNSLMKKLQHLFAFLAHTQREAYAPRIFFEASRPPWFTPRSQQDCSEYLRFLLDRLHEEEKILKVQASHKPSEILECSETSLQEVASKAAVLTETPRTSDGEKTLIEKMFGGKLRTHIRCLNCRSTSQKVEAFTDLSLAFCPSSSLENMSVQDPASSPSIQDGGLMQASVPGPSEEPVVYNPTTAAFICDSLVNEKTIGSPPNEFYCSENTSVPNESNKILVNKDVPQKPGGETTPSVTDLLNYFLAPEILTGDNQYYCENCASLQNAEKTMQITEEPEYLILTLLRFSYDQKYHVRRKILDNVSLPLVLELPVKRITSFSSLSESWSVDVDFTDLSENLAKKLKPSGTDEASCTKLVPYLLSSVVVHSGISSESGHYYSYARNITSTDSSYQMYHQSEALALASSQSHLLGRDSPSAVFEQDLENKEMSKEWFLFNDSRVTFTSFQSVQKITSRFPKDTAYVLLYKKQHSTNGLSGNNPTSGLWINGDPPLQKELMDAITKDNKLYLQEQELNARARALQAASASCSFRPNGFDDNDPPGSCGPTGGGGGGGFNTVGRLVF
Method in brief: as §1

USP39 = target: T3, USP39 (UniProt Q53GS9)
T3 sequence (whole entry): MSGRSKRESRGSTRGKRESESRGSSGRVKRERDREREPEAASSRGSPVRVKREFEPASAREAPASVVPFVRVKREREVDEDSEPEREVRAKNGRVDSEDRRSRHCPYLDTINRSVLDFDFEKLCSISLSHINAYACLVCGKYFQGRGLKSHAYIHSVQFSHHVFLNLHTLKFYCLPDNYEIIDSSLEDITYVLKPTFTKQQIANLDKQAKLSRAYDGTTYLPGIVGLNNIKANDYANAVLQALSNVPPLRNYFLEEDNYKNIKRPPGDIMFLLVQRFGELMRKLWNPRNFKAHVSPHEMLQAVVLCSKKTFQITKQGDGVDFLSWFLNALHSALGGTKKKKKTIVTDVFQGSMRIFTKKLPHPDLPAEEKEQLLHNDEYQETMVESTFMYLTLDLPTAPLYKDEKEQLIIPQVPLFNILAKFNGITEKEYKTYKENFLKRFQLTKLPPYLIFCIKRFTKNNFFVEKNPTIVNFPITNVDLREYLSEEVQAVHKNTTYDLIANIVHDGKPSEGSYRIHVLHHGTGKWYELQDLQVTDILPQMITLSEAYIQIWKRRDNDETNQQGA
Method in brief: as §1

USP4 = target: T4, USP4 (UniProt Q13107)
T4 sequence (whole entry): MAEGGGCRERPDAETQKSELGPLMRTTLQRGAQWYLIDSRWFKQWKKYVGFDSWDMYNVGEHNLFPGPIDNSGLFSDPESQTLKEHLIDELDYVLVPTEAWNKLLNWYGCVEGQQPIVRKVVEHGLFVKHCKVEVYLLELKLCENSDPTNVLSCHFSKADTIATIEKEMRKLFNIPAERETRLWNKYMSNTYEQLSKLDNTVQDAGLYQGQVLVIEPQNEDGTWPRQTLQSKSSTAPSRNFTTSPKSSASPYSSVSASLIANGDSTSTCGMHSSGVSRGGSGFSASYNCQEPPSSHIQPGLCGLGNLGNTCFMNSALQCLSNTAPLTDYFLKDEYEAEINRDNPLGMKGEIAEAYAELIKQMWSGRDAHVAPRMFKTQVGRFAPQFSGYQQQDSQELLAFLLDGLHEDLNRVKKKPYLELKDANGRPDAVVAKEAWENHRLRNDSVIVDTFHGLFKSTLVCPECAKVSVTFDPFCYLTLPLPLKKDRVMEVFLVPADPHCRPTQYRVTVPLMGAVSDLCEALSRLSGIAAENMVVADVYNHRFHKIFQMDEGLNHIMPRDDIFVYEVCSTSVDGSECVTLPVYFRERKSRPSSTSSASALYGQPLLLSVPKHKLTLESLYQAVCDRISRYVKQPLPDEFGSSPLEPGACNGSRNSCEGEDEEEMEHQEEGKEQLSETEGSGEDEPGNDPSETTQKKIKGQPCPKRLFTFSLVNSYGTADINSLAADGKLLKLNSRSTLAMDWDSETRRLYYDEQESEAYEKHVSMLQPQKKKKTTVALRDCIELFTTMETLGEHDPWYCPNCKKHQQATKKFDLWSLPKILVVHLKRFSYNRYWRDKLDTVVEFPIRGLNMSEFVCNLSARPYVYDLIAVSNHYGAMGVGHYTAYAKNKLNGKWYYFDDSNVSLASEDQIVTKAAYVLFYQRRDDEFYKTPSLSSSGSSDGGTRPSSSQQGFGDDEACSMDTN
Method in brief: as §1

Measured: log2 ratio of Biotin-Ahx-Ub-VS probe labelling

USP34, sequence (Q70CQ2 whole entry, the tested form may be a part): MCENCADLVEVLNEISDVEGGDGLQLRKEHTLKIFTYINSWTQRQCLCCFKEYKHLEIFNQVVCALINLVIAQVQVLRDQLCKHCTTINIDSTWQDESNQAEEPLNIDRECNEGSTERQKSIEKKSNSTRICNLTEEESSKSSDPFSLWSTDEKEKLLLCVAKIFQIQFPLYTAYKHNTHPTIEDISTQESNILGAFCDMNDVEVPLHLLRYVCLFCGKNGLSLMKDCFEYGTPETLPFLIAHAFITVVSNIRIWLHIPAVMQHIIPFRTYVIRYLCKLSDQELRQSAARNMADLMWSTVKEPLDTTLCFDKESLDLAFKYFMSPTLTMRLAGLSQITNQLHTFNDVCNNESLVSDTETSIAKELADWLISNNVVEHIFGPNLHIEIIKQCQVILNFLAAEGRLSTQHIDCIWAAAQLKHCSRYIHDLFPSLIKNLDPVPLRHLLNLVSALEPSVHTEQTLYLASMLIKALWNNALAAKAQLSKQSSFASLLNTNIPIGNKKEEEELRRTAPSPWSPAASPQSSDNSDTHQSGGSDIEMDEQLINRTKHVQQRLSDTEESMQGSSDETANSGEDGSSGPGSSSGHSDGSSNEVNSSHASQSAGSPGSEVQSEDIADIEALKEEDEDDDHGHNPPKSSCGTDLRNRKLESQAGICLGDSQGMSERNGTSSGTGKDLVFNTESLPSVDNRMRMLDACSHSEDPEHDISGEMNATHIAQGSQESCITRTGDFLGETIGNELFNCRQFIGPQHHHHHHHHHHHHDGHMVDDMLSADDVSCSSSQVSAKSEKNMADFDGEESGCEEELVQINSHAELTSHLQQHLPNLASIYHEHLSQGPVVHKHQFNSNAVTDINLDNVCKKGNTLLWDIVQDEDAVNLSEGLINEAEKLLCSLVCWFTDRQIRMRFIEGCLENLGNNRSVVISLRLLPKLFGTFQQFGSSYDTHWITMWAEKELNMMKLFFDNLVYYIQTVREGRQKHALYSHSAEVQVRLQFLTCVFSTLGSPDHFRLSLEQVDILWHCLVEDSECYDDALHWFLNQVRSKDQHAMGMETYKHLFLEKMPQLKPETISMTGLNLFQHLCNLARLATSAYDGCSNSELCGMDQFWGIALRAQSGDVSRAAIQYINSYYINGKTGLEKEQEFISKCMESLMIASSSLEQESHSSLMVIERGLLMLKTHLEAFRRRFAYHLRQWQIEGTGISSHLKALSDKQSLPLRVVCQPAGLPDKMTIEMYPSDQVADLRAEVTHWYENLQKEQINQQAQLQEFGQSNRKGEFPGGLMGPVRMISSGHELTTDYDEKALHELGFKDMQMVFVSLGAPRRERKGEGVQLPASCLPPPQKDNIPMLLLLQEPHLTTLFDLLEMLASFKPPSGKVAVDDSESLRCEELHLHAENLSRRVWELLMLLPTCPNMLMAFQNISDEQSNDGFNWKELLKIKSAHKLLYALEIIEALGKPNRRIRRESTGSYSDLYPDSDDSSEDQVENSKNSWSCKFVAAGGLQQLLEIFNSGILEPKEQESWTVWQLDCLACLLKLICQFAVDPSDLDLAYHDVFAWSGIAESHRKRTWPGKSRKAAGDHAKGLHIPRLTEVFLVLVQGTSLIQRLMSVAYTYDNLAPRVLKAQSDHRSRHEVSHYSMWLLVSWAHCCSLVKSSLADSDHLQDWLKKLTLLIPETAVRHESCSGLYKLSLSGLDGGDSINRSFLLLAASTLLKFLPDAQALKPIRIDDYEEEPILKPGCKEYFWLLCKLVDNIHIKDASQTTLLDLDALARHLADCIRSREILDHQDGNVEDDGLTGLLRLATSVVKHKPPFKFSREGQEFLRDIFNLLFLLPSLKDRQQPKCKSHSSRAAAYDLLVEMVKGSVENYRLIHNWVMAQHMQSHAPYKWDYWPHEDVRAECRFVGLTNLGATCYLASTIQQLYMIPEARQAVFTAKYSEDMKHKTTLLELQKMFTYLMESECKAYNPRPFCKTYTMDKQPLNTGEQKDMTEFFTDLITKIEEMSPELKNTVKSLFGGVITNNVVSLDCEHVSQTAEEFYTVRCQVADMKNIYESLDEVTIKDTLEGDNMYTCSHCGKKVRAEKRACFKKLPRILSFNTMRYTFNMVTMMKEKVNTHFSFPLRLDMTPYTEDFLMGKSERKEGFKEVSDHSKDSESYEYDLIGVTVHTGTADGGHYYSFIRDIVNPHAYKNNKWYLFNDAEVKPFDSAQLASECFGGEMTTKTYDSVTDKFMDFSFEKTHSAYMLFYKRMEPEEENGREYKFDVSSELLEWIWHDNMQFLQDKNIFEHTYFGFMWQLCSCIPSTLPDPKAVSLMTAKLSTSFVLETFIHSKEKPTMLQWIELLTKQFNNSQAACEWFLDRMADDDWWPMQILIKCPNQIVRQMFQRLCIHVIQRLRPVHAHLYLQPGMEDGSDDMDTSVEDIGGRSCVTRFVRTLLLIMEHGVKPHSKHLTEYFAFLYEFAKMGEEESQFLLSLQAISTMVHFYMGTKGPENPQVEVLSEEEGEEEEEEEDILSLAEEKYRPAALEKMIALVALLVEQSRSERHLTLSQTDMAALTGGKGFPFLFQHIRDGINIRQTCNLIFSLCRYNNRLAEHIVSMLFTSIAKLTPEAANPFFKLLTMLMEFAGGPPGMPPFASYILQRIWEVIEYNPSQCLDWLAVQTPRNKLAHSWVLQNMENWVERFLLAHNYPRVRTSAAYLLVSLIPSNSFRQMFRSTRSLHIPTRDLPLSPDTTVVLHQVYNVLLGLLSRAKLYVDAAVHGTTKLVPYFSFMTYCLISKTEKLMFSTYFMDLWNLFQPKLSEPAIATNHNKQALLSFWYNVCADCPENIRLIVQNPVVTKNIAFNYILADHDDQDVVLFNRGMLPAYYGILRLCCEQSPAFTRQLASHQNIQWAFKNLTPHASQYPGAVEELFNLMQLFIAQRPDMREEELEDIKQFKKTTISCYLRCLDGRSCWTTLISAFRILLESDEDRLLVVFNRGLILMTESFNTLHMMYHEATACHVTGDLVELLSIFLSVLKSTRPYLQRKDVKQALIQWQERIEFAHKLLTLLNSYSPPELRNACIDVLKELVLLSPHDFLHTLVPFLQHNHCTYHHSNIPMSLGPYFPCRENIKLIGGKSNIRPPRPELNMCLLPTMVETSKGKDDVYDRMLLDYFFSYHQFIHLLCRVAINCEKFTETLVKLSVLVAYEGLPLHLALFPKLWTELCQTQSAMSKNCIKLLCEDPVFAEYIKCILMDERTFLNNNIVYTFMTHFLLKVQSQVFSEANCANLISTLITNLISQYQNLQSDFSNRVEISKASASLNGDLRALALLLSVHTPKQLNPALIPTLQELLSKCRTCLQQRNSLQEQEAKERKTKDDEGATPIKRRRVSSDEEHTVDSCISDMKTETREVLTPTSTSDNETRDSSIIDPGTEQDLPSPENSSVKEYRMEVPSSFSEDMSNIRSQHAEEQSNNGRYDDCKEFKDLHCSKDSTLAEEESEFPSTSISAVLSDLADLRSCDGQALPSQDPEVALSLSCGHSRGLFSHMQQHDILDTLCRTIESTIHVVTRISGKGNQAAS

COCC1C=CCCN1C(=O)CCl (stereo not given)
inactive: USP34 -0.0902 | USP36 -0.00282 | USP38 -0.157 | USP39 -0.196 | USP4 -0.211
